The text below walks through data of PubChem BioAssay (Tox21).

Experiment [1] in a line: qHTS assay for small molecules that induce genotoxicity in human embryonic kidney cells expressing luciferase-tagged ATAD5 (AID 651632). Note: nearly all actives have a fitted effect of over 15% in size. The method in brief: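 Genotoxicity read-out via ATAD5-luciferase: HEK293T cells, 16 hr compound incubation at 37C, Amplite detection.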
On the technique in general: qHTS replaces the single test concentration by a dilution series.

Experiment [2] in a line: qHTS assay for small molecules that induce genotoxicity in human embryonic kidney cells expressing luciferase-tagged ATAD5 - cell viability (AID 651634; calls by dose curve; note: nearly all actives have a fitted effect of over 25% in size). The method in brief: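 Live-cell protease activity (CellTiter-Fluor, fluorescence) indicates viability. HEK293T cells with luciferase-tagged ATAD5; 15.5 hr compound treatment at 37C.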
Experiment [3] in a line: qHTS assay to test for compound auto fluorescence at 590 nm (red) in HepG2 cells (AID 720674). The method in brief:
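We screened compounds on adherent HepG2 cells, incubating them for an hour at 37 C in 5% CO2 before reading emission at 590 nm under 540 nm excitation; values reflect equivalence to Rose Bengal sodium fluorescence.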

A short description of experiment [4]: qHTS assay to test for compound auto fluorescence at 535 nm (green) in HepG2 cells (AID 720675).
Experiment [5] in a line: qHTS assay to test for compound auto fluorescence at 460 nm (blue) in HEK293 cells (AID 720678). Note: potency is the fitted concentration of half-maximal effect. The method in brief:
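Cells were seeded and left to adhere for 4-5 hr at 37C. Compounds were then pin-transferred. After an overnight incubation at 37C under 5% CO2, intrinsic fluorescence at 405/460 nm was measured and referenced to triamterene.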

The nature of experiment [6]: qHTS assay to test for compound auto fluorescence at 590 nm (red) in HEK293 cells (AID 720679). The method in brief:
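Each well held 2,000 HEK293 cells in medium containing 10% dialyzed FBS. Following 4-5 hr attachment at 37C, 23 nL test compound or DMSO was added; plates sat overnight, and red fluorescence (540/590nm) was recorded.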

A short description of experiment [7]: qHTS assay to test for compound auto fluorescence at 535 nm (green) in HEK293 cells (AID 720680).
Experiment [8] can be described thus: qHTS assay to test for compound auto fluorescence at 460 nm (blue) in HEK293 cell free culture (AID 720681). Note: potency is the fitted concentration of half-maximal effect. The method in brief: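 Blue fluorescence (Ex 405/Em 460 nm, triamterene-equivalent) was read immediately after pin transfer of compound or DMSO into medium (DMEM, 10% FBS) without cells.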
A short description of experiment [9]: qHTS assay to test for compound auto fluorescence at 535 nm (green) in HEK293 cell free culture (AID 720682). The method in brief:
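Using fluorescein as calibrant, autofluorescence was quantified at 485/535 nm in cell-free DMEM containing 10% FBS after pintool addition of compound or vehicle.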

The nature of experiment [10]: qHTS assay to test for compound auto fluorescence at 590 nm (red) in HEK293 cell free culture (AID 720683). The method in brief:
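Red-channel autofluorescence of compounds in culture medium (DMEM, 10% FBS), no cells, measured at 540/590 nm. Rose Bengal sodium is the reference fluorophore for equivalence.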

Experiment [11] can be described thus: qHTS assay to test for compound auto fluorescence at 590 nm (red) in HepG2 cell free culture (AID 720684). The method in brief: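 Plate contents were MEM with 10% FBS plus test compound or DMSO, no cells. Fluorescence was recorded with 540 nm excitation and 590 nm emission.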
Experiment [12] is described as follows: qHTS assay to test for compound auto fluorescence at 460 nm (blue) in HepG2 cell free culture (AID 720685). Note: potency is the fitted concentration of half-maximal effect. The method in brief:
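Compound (23 nL) or DMSO pinned into cell-free MEM with 10% FBS; blue fluorescence read at 405/460 nm excitation/emission, expressed as auto-fluorescence equivalency to triamterene.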

The nature of experiment [13]: qHTS assay to test for compound auto fluorescence at 535 nm (green) in HepG2 cell free culture (AID 720686).
Experiment [14] is described as follows: qHTS assay to test for compound auto fluorescence at 460 nm (blue) in HepG2 cells (AID 720687). Note: potency is the fitted concentration of half-maximal effect. The method in brief: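 Blue-channel autofluorescence (Ex/Em 405/460 nm, triamterene-equivalent) was measured after 1 hr compound exposure at 37 C, 5% CO2. Cells were HepG2, plated overnight at 37 C in MEM plus 10% FBS.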
Experiment [15] in a line: qHTS assay for small molecule disruptors of the mitochondrial membrane potential - cell viability (AID 720634; calls by dose curve;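 note: human HepG2 liver cancer cells; series mostly up to about 83 µM; nearly all actives have a fitted effect of over 20% in size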). The method in brief: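 Human hepatoma HepG2 cells were treated for 1 hr with test chemicals, then given m-MPI dye and CellTiter-Glo. Cell viability reflects luminescence proportional to cellular ATP.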
The target in experiment [16] is Glucocorticoid receptor (Homo sapiens) (UniProt P04150). Description: qHTS assay to identify small molecule agonists of the glucocorticoid receptor (GR) signaling pathway (AID 720691; active = well fitted activation curve with a large enough effect in the signal ratio in the repeat runs, not every such curve was filed as active; the % refers to the signal ratio). The method in brief: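 Beta-lactamase reporter activity, read as fluorescence intensity, was measured in GR-bla HeLa cells exposed to compounds for 18 h at 37 C and then loaded with LiveBLAzer B/G FRET substrate for 2 h at room temperature.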

The target is the same in experiment [17]. Description: qHTS assay to identify small molecule antagonists of the glucocorticoid receptor (GR) signaling pathway (AID 720692; active = well fitted inhibition curve with a large enough effect in the signal ratio in the repeat runs, not every such curve was filed as active; the % refers to the signal ratio). The method in brief: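 Fluorescence from cleaved LiveBLAzer B/G FRET substrate reports GRE-driven beta-lactamase in HeLa cells; compounds are tested against 5 nM dexamethasone (final) over 18 h at 37 C, substrate incubation 2 h at room temperature.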

Experiment [18] can be described thus: qHTS assay for small molecule agonists of the p53 signaling pathway - cell viability (AID 651633; calls by dose curve;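 note: p53RE-bla HCT reporter cells with a stable beta-lactamase p53 reporter; series mostly up to about 83 µM; nearly all actives have a fitted effect of over 30% in size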). The method in brief: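 Viability counter-read: CellTiter-Glo luminescence (30 min, room temperature) in the same p53RE-bla plates. These plates had been exposed to compounds for 16 h at 37 C.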
Experiment [19] is described as follows: qHTS assay for small molecule disruptors of the mitochondrial membrane potential (AID 720635). Note: potency is the fitted concentration of half-maximal effect. The method in brief: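 Mitochondrial membrane potential tracked with Mito-MPS dye, red aggregates (ex 540/em 590 nm) against green monomers (ex 490/em 535 nm). Compound treatment 1 hr at 37C, dye 30 min in HepG2.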

Structures are written as SMILES. A number with no mark means an inactive call. Inconclusive results are not listed. The source made the active and inactive calls. Unless noted, calls come from the whole dose curve; as a rule, active = well fitted curve in the direction sought with a large enough effect in the repeat runs; inconclusive = weak or mixed curves; inactive = no such curve, though single readings can be large; an effect the other way counts as inactive or inconclusive.
% is set by controls: 0 for no effect and ±100 for the full control effect; tags give direction and shape of the fitted curve or compound fluorescence and quenching.

Glucocorticoid receptor (Homo sapiens), sequence (P04150 whole entry, looked up): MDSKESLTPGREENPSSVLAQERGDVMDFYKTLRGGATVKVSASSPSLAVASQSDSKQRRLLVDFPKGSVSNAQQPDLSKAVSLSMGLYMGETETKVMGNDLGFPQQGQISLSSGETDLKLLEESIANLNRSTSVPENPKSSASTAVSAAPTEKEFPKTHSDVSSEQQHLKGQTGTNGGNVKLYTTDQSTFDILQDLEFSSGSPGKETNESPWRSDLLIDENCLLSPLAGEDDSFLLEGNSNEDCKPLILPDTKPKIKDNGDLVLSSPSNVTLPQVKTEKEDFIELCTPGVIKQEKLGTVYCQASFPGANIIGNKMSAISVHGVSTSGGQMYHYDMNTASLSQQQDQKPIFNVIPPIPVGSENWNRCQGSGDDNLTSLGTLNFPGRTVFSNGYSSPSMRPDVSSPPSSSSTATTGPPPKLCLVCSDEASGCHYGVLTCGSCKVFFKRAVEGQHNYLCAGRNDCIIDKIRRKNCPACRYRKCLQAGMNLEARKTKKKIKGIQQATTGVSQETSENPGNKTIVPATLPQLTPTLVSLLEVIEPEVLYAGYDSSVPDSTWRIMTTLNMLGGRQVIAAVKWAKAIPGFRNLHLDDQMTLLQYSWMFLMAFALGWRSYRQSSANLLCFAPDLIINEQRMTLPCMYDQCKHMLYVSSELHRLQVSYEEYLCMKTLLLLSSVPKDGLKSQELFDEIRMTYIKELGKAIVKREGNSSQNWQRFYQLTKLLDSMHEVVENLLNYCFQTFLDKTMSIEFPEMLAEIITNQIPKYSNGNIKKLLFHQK

Regarding `COc1cc(NC(C)CCCN)c2ncccc2c1` (stereo not given), the Potency result in experiment [1] and in experiment [2] was “inactive” in each case. The fluorescence, relative to Rose Bengal in experiment [3] is -0.0926% [at 18.6 µM]. Besides, the fluorescence, % of fluorescein control in [4] is -0.0145% [at 18.6 µM]; in [13], -0.0264% [at 18.6 µM]. Moreover, the fluorescence, % of triamterene in [5] is 1.22% [at 18.6 µM]. Further, the fluorescence, % of fluorescent control in [6] is -0.0138% [at 18.6 µM]; in [8], 1.01% [at 18.6 µM]; in [10], -0.109% [at 18.6 µM]; in experiment [12] it was 0.907% [at 18.6 µM]; in [14] it was 0.746% [at 18.6 µM]. In experiment [7], the fluorescence, % of fluorescein is -0.0105% [at 18.6 µM]. Besides, the activity change in experiment [9] was 0.0005% [at 18.6 µM]. Moreover, the fluorescence, % of Rose Bengal in experiment [11] is 0.347% [at 18.6 µM].
For the compound `CC1=CC[C@@H]2C[C@H]1C2(C)C`, in experiment [1], the activation was -0.905% [at 17.9 µM]. The activity, negative = cytotoxicity in [2] is -7.96% [at 17.9 µM]. Besides, the fluorescence, relative to Rose Bengal in experiment [3] was -0.0358% [at 18.6 µM]. In [5], the fluorescence, % of triamterene is -0.0033% [at 18.6 µM]. The fluorescence, % of fluorescent control was -0.712% [at 18.6 µM] in experiment [6]; 0.0118% [at 18.6 µM] in [8]; 0.0507% [at 18.6 µM] in experiment [10]; 0.0508% [at 18.6 µM] in experiment [12]; -0.0004% [at 18.6 µM] in experiment [14]. Besides, the fluorescence, % of fluorescein in [7] was -0.149% [at 18.6 µM]. In addition, in experiment [9], the activity change was -0.0302% [at 18.6 µM]. Further, in experiment [13], the fluorescence, % of fluorescein control was 0.0311% [at 18.6 µM].
For `CC(=O)NNC(C)=O`, the Potency entry in experiment [1], in [5], in experiment [8], in experiment [12], in experiment [14] and in experiment [16] was “inactive” throughout. For the same compound, the Potency result in [17] is “inactive”. Also, the compound was classed as inactive in experiment [15], in [3], in experiment [4], in [6], in experiment [7] and in [9]. Besides, the call in experiment [10], in [11] and in [13] was inactive.
For `COc1cc(S(=O)(=O)Nc2ccccc2)c(OC)cc1N`, the Potency entry in experiment [1], in experiment [18], in [5], in [8], in experiment [12] and in [14] was “inactive” throughout. Further, the Potency entry in [16] and in experiment [17] was “inactive” each time. The outcome in [15], in experiment [3], in experiment [6], in [7], in experiment [9] and in experiment [10] was inactive. Besides, in experiment [13], the compound was classed as inactive.
Turning to `CCN(CC)c1cccc(O)c1`, the Potency entry in [1], in [18], in [5], in experiment [8], in experiment [12] and in [14] was “inactive” each time. For the same compound, the Potency result in [16] and in experiment [17] was “inactive” each time. Moreover, the result in [15], in experiment [3], in [4], in [6], in [7] and in experiment [9] was inactive. Further, the compound was classed as inactive in experiment [10], in experiment [11] and in [13].
As for `CCOC(=O)c1c(N)sc2c1CCN(Cc1ccccc1)C2`, the Potency entry in experiment [1], in experiment [2] and in [16] was “inactive” each time. In addition, the result in experiment [15], in [3], in experiment [4], in experiment [6], in [7] and in experiment [9] was inactive. The compound was called inactive in experiment [10] and in experiment [13]. Moreover, the Potency is 14.1 µM [fluorescent] (active) in experiment [5], 15.8 µM (active) in [8], 15.8 µM [fluorescent] (active) in experiment [12] and 17.8 µM [fluorescent] (active) in experiment [14].
Consider `Cc1ccc(S(=O)(=O)NC(=O)NC2CCCCC2)cc1`, for which the Potency entry in experiment [1], in [2], in experiment [19], in experiment [5], in [8] and in experiment [12] was “inactive” in each case. The Potency result in experiment [14], in experiment [16] and in experiment [17] was “inactive” in each case. Moreover, the call in [15], in experiment [3], in experiment [4], in experiment [6], in experiment [7] and in [9] was inactive. Moreover, the compound was called inactive in experiment [10], in [11] and in experiment [13].
Take `CCCCC[C@H](O)/C=C/[C@H]1[C@H](O)CC(=O)[C@@H]1C/C=C\CCCC(=O)O`: the Potency entry in experiment [1], in [19], in experiment [5], in experiment [8], in [12] and in experiment [14] was “inactive” throughout. In experiment [16], the Potency entry is “inactive”. For the same compound, the outcome in experiment [15], in [3], in experiment [4], in experiment [6], in [7] and in experiment [9] was inactive. Moreover, the compound was called inactive in experiment [10], in experiment [11] and in experiment [13].
Turning to `CN1C(CSCC(F)(F)F)Nc2cc(Cl)c(S(N)(=O)=O)cc2S1(=O)=O` (stereo not given), the Potency entry in experiment [1], in experiment [2], in [19], in [5], in experiment [8] and in experiment [12] was “inactive” in each case. Moreover, the Potency result in experiment [14], in experiment [16] and in [17] was “inactive” throughout. Also, the compound was classed as inactive in [15], in [3], in experiment [6], in experiment [7], in [9] and in experiment [10]. For the same compound, the outcome in experiment [11] and in experiment [13] was inactive.
As for `CCCCCCCC(=O)Oc1c(Br)cc(C#N)cc1Br`, the Potency result in experiment [1], in [5], in experiment [8], in experiment [12], in experiment [14] and in experiment [16] was “inactive” in each case. Moreover, in [19], the Potency was 12.1 µM (active). For the same compound, the compound was classed as inactive in experiment [3], in [4], in [6], in experiment [7], in experiment [9] and in experiment [10]. Besides, the call in experiment [11] and in [13] was inactive.
